# Measured values from PubChem BioAssay AID1671193 (National Center for Advancing Translational Sciences (NCATS), 2021).
# The campaign covered roughly 150,000 compounds. About 180 (0.12%) were called active. Where a call stands in place of a potency, no number is given. Another 6% or so got no clear call; they are omitted. The full list was thinned out, with actives kept by preference. A number with no mark means an inactive call. Calls come from the whole dose curve; as a rule, active = well fitted cell-killing curve with a large enough effect; inconclusive = small, poorly fitted or top-dose-only effect, or effect the other way; inactive = flat fitted curve, though single readings scatter.
# Test: GF-AFC viability counterscreen for inhibitors of alpha-synuclein gene (SNCA) expression; note: nearly all actives have a fitted effect of over 30% in size
# Settings: HEK-293-SNCA-luc viability, GF-AFC fluorescence, 24 h; series mostly up to 57.1 µM
# Excerpt: Assay Submitter (PI): Daniel R. Scoles Ph.D.
# Department of Neurology, University of Utah, Salt Lake City, Utah
# Accumulation of alpha-synuclein is a main underlying pathological feature of Parkinson's disease (PD) and alpha-synucleinopathies, for which lowering expression of the alpha-synuclein gene (SNCA) is a potential therapeutic avenue. Using a cell-based luciferase reporter of SNCA expression we performed a quantitative high throughput screen (qHTS) of 155,885 compounds in dose response. The screening assay was generated using genome editing to insert the luciferase gene downstream and in frame of the SNCA gene in HEK-293 cells (1). A viability counterscreen using GF-AFC was used to eliminate cytotoxic and false positive compounds. After in silico analysis (clustering, removal of frequent hitter nuisance chemotypes), inhibitor compounds from the primary screen were selected for follow up and re-tested at 11-doses in the SNCA-luc cells (luciferase and GF-AFC confirmation), and in CMV-luc expressing cell line to flag general transcriptional repressors.
# Described herein are the results of the GF-AFC viability counterscreen for SNCA inhibitors; inactivity (no decrease in fluorescence signal, not cytotoxic) is the desired output for this assay.
# 1. Dansithong, W., Paul, S., Scoles, D. R., Pulst, S. M., and Huynh, D. P. (2015) Generation of SNCA Cell Models Using Zinc Finger Nuclease (ZFN) Technology for Efficient High-Throughput Drug Screening. PLoS ONE 10, e0136930.
# SEQUENCE No. (e.g., 1, 2, 3, etc.); […] (e.g., Cells, Incubation, Reagent, etc.); VALUE; DESCRIPTION
# 1; Cells; 4 uL; Dispense 1500 HEK-293-SNCA-luc cells/well into Greiner 1536-well white / solid bottom tissue culture treated plate. The plate was covered with metal lids with gas-exchange holes.
# 2; Incubate; 24 hours; Incubate at 37C, 5% CO2, 95% RH.
# 3; Compounds; 23 nL; Compounds and controls were transferred via a Kalypsys Pin Tool (Wako USA) equipped with a 1536-slotted pin array. The plate was covered with metal lids with gas-exchange holes.
# 4; Incubate; 24 hours; Incubate at 37C, 5% CO2, 95% RH.
# 5; Dispense; 1 uL; Dispense Gly-Phe-7-amino-4-trifluoromethylcoumarin (GF-AFC, prepared at 125 uM in PBS) was added. The plate was covered with metal lids with gas-exchange holes.
# 6; Incubate; 30 min; Incubate at 37C, 5% CO2.
# 7; Detector; Fluorescence; Measure fluorescence with ViewLux microplate reader (PerkinElmer) equipped with 405/10 excitation and 540/25 emission filters.
# 8; Dispense; 3 uL; Dispense ONE-Glo ([…]) lucifase detection reagent was added to each well. Plates were covered with metal lids with gas-exchange holes.
# 9; Incubate; 15 min; Incubate at room temperature.
# 10; Detector; Luminescence; Measure luminescence with ViewLux microplate reader (PerkinElmer) equipped with clear filters.
# NOTES (numbers refer to sequence above)
# 1; HEK-293-SNCA-luc were cultured and suspended in phenol-red free DMEM (4.5 g/L glucose, 25 mM HEPES, cat #21063 (Thermo)).
# 3; Compounds were added to the assay plate in an 11-point intra plate dose response, 1:3 titration in DMSO with a final concentration range of […]. Vehicle-only plates, with DMSO being pin-transferred to every well, were inserted at the beginning of screening runs to confirm expected assay performance. Activity was normalized to wells containing medium only (-100% activity, full inhibition) and SNCA-luc cells treated with DMSO vehicle control (0% activity), contained on the same plate as test samples.
# 10; Signals were analyzed, and dose-response curves were fit using the Hill equation. Compounds in curve classes -1.1, -1.2, -2.1, -2.2 in the SNCA-luc assay were considered active. Compounds were eliminated from further consideration if also active (curve class -1.1, -1.2, -1.3, -1.4, -2.1, -2.2, -2.3, -2.4) in the GF-AFC cytotoxicity assay.
# Potency is the fitted concentration of half-maximal effect.
Compound,Potency,"activity change, negative = cytotoxicity"
COc1ccc(-n2c(=O)c(C(=O)Nc3ccccc3Cl)nc3cccnc32)cc1,inactive,–
O=C(CCc1ccnc(N2CCCC2)c1)N1CCN(c2ccccc2)CC1,inactive,–
CCOc1ccccc1CN1CCC(Cc2nc(-c3cccnc3)n[nH]2)C1 (stereo unspecified),inactive,–
COc1ccc(C(=O)N2CCC3(CC2)N(c2ccccc2)C(=O)CS3(=O)=O)cc1F,inactive,–
O=c1cc(-c2ccccn2)oc2c(-c3ccccc3F)nccc12,inactive,–
COc1ccc(CNC(=O)C2CCN(c3cc(C(F)(F)F)nc(C)n3)CC2)cc1,inactive,–
COCCN1C(=O)CS(=O)(=O)C12CCN(C(=O)c1ccc(C)s1)CC2,inactive,–
O=C1C2CN(Cc3ccc4[nH]ccc4c3)CCC2OCCN1Cc1ccccc1F (stereo unspecified),inactive,–
Cn1nccc1C(=O)NCCC1CCN(C(=O)Nc2ccccc2)CC1,inactive,–
O=C(NCCC1CCN(C(=O)Nc2ccc(F)cc2)CC1)c1ccccn1,inactive,–
O=C(CCC1CCN(S(=O)(=O)c2ccccc2)CC1)NCCc1ccccc1,inactive,–
CN(C)Cc1cccc(-c2cc(-c3ccncc3)c3cncn3c2)c1,inactive,–
CC1=C[C@@H](CNS(C)(=O)=O)[C@H](C(C)C)C[C@H]1Cc1nnc(-c2ccncc2)o1,inactive,–
COc1ccc(NC(=O)C2(C)CN(C)Cc3ccc(Nc4cccc(OC)c4)nc32)cc1 (stereo unspecified),inactive,–
O=C1Nc2ccccc2CC12CCCN2Cc1ccccc1 (stereo unspecified),inactive,–
O=C(NC1CCN(c2cc(-c3cccs3)[nH]n2)C1)c1ccc(Br)cc1 (stereo unspecified),inactive,–
O=C(C1CCCC1)N1C[C@@H](CO)[C@H](c2ccncc2)C1,20 µM (active),–
CCCS(=O)(=O)c1ncc(Cl)c(C(=O)Nc2scc(-c3ccccc3)c2C(=O)OCC)n1,inactive,–
O=C(CCCc1c[nH]c2ccccc12)N1CCC2(CC1)CC(CCOCC1CC1)CCO2 (stereo unspecified),inactive,–
O=C(Nc1ccc(C(F)(F)F)cc1)C1=NO[C@@H]2CN(CCc3ccccc3)C[C@H]12,inactive,–
CC(C)c1nc(-c2ccc(OC3CCN(C(=O)CCc4nc5ccccc5[nH]4)C3)cc2)no1 (stereo unspecified),inactive,–
COCCN1CCOC2(CCN(Cc3ccc(C(C)C)cc3)CC2)C1=O,inactive,–
Cc1ccc(F)cc1S(=O)(=O)N1CCC(OC2CCN(Cc3ccccc3)CC2)CC1,inactive,–
O=C(Cc1ccc(F)cc1)N1CN=C(C2CCN(Cc3ccc(F)cc3)CC2)N1,inactive,–

Compound,Potency,"activity change, negative = cytotoxicity"
Cc1cc(N2CCC3(CC2)CC(c2ccccc2)C(=O)N3C)ncn1 (stereo unspecified),inactive,–
Cc1ccc(-c2noc([C@@H]3Cc4nc[nH]c4CN3Cc3cccc(C#N)c3)n2)cc1,inactive,–
CCCCN(CC#Cc1ccccc1)C(=O)c1cc(=O)n(C)c(=O)n1C,inactive,–
O=c1c2nc(OCc3ccc(-n4cccn4)cc3)ccc2ncn1Cc1ccccc1,–,-18.7% [at 87.6 µM]
O=C1CCC2(C(=O)NCc3cccc(F)c3)CCC=C2N1C1CCCC1 (stereo unspecified),inactive,–
Cc1noc2c(Nc3ccc(Cl)cc3)cc(-c3cccnc3)nc12,inactive,–
O=C(c1ccc(C(F)(F)F)cc1)N1CCCC(C(=O)N2CCC(c3nc4ccncc4[nH]3)C2)C1 (stereo unspecified),inactive,–
COc1ccc(CN2CC(Oc3ccc(F)c(F)c3)C2)cc1,inactive,–
O=C(c1ccc2c(c1)OCO2)N1CCC2(CC1)NC(=O)N(c1ccccc1)N2,inactive,–
Cc1ccc(C(=O)N2CCC(C(=O)N3CCC(c4nc5ncccc5[nH]4)CC3)C2)cc1 (stereo unspecified),inactive,–
COc1cccc([C@@H]2CN(C(=O)CCCn3cnnn3)C[C@H]2C(=O)O)c1,inactive,–
O=C1[C@@H]2C[C@@H](CN2Cc2ccc3ccccc3n2)Oc2ccccc2N1Cc1ccccc1,inactive,–
CC(=O)NC[C@H]1COCc2nc3cc(NC(C)=O)ccc3n21,inactive,–
COc1ccc2cc(CN3CCNC(=O)C3C)c(-c3cccs3)nc2c1 (stereo unspecified),inactive,–
O=C(Nc1cc(-c2cccnc2)nn1-c1ccccc1)c1ccccc1F,inactive,–
COc1ccc(S(=O)(=O)N2C[C@@H]3C[C@H](C2)c2c(NC(=O)C4CCCCC4)ccc(=O)n2C3)cc1,inactive,–
CCOc1ccccc1NC(=O)N1CCCN(C)c2ccccc21,inactive,–
COc1ccc(S(=O)(=O)N2CCC3(CCC(=O)N(CC4CC4)CC3)CC2)cc1,inactive,–
COc1ccc(-c2noc(C(=O)O)c2[C@@H](C)NS(=O)(=O)c2ccccc2)cc1,inactive,–
CN(C(=O)CN1C(=O)NC2(CCOCC2)C1=O)c1ccccc1,inactive,–
Cc1ccccc1N(C)C1CN(C(=O)OC(C)(C)C)C1,inactive,–
CC(CCc1ccccc1)NC(=O)CN1C(=O)NC(c2ccccc2Cl)C2=C1COC2=O (stereo unspecified),inactive,–
O=C(C[C@@H]1CCNC[C@@H]1Cc1cc(CC2CCCCC2)on1)NC1CCCCC1,inactive,–
CCOC(=O)C1CCCN(C(=O)c2c(C)oc3c2CN(Cc2ccc(C)cc2)CC3)C1 (stereo unspecified),inactive,–

Compound,Potency,"activity change, negative = cytotoxicity"
O[C@@H]1C[C@@H](c2nc(-c3ccc4c(c3)OCO4)no2)N(Cc2ccc(-c3ccccn3)cc2)C1,inactive,–
COc1nc2nc(CC3CC3)n(C)c2cc1-c1cccc(NC(C)=O)c1,inactive,–
CCNC(=O)N1CCCC1c1noc(CCC(=O)NC2CCCC2)n1 (stereo unspecified),inactive,–
O=C(NCC1CC1)c1coc(COc2ccc3c(c2)C(c2cccc(F)c2)N(C(=O)C2CC2)CC3)n1 (stereo unspecified),inactive,–
COCCC(=O)N1CCCCCCNC(=O)[C@@H]2CCCC[C@@H]21,inactive,–
O=C(O)CCNC(=O)Cn1nc2c(cc1=O)CCCC2,inactive,–
c1cnc2nc(C3CCN(C4CCCCC4)C3)[nH]c2c1 (stereo unspecified),inactive,–
COc1ccccc1-c1cccc(CN2CCCC(C(=O)NCC3CC3)C2)c1 (stereo unspecified),inactive,–
COCCC1(NS(C)(=O)=O)CCN(C(=O)c2ccc(OC)nc2OC)CC1,inactive,–
Cc1ccc(CN2CCCCCNC(=O)[C@H]3C[C@H](C(=O)N4CCc5ccccc5C4)C[C@H]32)o1,inactive,–
COc1ccccc1Nc1ccnc(N2CCC(C(=O)NCc3cccc(Cl)c3)CC2)n1,inactive,–
O=C(NCc1ccccc1F)c1nc2cccnc2n(C2CC2)c1=O,inactive,–
COc1ccc(NC(=O)N[C@H]2[C@H](O)[C@@H](N3CCN(c4ccccc4)CC3)[C@@H]3OC[C@H]2O3)cc1,inactive,–
COc1ccc(-n2nc(C)c([C@@H]3C=C[C@@H](NC(=O)Nc4ccccc4)C3)c2C)cc1,inactive,–
CSc1oc(-c2cccs2)nc1S(=O)(=O)c1ccc(Br)cc1,inactive,–
O=C(NCc1cccc(C(F)(F)F)c1)c1nn(CCOc2ccccc2)c2c1CNCC2,inactive,–
O=C(NC1CCCc2c1[nH]c1c(Cl)cccc21)c1ccco1 (stereo unspecified),inactive,–
O=C(NCC1CC1)c1cn(C2CN(C(=O)C3CCOC3)C2)nn1 (stereo unspecified),inactive,–
CN(C)c1cccc(-c2cnc(Nc3ccc(N4CCOCC4)cc3)c3c2CCO3)c1,inactive,–
Cc1nc(N2CCCCC2)ncc1C(=O)N1CCC2(CCCNC2=O)C1 (stereo unspecified),inactive,–
CCCCS(=O)(=O)c1oc(-c2cccs2)nc1S(=O)(=O)c1ccccc1,12.6 µM (active),–
COc1ccc(C)cc1NC(=O)Nc1cccc(-c2ccc(N3CCCCC3)nn2)c1,inactive,–
O=C(c1ccon1)N1CC[C@@H]2[C@@H](CCC(=O)N2CC2CCNCC2)C1,inactive,–
O=C(C1CCN(c2nc(-c3ccccc3)nc3c2CCC3)CC1)N1CCC[C@H]1CO,inactive,–

Compound,Potency,"activity change, negative = cytotoxicity"
COc1cccc(-c2cc(C3CCN(C(=O)Nc4ccccc4C)CC3)[nH]n2)c1,inactive,–
CC(C)Oc1ccc(CN2CCCC(COc3ccccc3C(=O)N3CCCC3)C2)cc1 (stereo unspecified),inactive,–
Cc1ccc(S(=O)(=O)N2CCCN(C)c3ccccc32)cc1Cl,inactive,–
Cc1nc(N(C)C)ncc1C(=O)NC(C(=O)O)c1c(C)n[nH]c1C (stereo unspecified),inactive,–
Cc1cccc(-c2nc3ccc(C(=O)N4C(C)CCCC4C)cc3o2)n1 (stereo unspecified),inactive,–
COc1ccccc1CN1C(=O)COC[C@@H]1[C@H](O)c1ccc(NC(=O)c2ccc(C#N)cc2)cc1,inactive,–
O=C(NCc1ccco1)[C@@H]1Cc2nc[nH]c2CN1CCCc1ccccc1,inactive,–
CCOc1ccc(CC(=O)N2CCC(C3CCN(C(=O)NC)CC3)C2)cc1 (stereo unspecified),–,6.55% [at 12.5 µM]
COCCOc1ccc(-c2noc([C@@H]3CCCN3C3CCC3)n2)cn1,inactive,–
CC1=C[C@@H](CNC2CC2)[C@H](C(C)C)C[C@H]1Cc1nnc(-c2ccc(C)cc2)o1,35.5 µM (active),–
CC(NC(=O)c1ccc(OC(F)(F)F)cc1)C(=O)N1CCN(c2ccccn2)CC1 (stereo unspecified),inactive,–
O=C1[C@H]2CN(Cc3ccccc3F)C[C@H]2C(=O)N1CCN1CCc2ccccc2C1,inactive,–
COC(=O)C1=C(C)N=C2SC=C(CC(=O)N3CCCC3)N2C1c1cccc(F)c1 (stereo unspecified),inactive,–
CN(C)C[C@@H]1CN(Cc2cccnc2)C[C@H]1NC(=O)Cc1cccc(F)c1,inactive,–
O=C(NCc1cccc(Cl)c1)C1CCc2nnc(-c3cccc(C(F)(F)F)c3)n21 (stereo unspecified),inactive,–
COc1ccc(NC(=O)N2CCCC(Cc3noc(-c4ccccc4)n3)C2)cc1 (stereo unspecified),inactive,–
O=C(c1cccc(O)c1)N1CCNc2cnc(Nc3cccc(F)c3)nc2C1,inactive,–
COCCN(C)Cc1ccc(CC2CCN(C(=O)C3(c4ccc(OC)cc4)CC3)CC2)cc1,inactive,–
COC(=O)N1CCC(C(=O)N2CCC3(CC2)CC(=O)Nc2ccccc2O3)CC1,inactive,–
O=C1NC2(CCN(C(=O)c3ccccc3)C2)COc2ccccc21 (stereo unspecified),–,9.42% [at 87.6 µM]
O=C(NCc1ccccc1)[C@@H]1Cc2nc[nH]c2CN1Cc1cccc(OC(F)(F)F)c1,inactive,–
COc1ccccc1-c1nc(C(=O)NCc2cccs2)n2ccncc12,inactive,–
O=C(c1ccco1)N1CCC(O)(c2ccccc2)[C@H](N2CCCC2)C1 (stereo partly specified),inactive,–
CCN(CC)CCCCNc1ncc2cc(-c3c(Cl)cccc3Cl)c(NC(=O)NC(C)(C)C)nc2n1,15 µM (active),–
